An excerpt weighted towards active compounds, which were near 11% of everything screened.
NIH3T3 tox: NIH 3T3 cell cytotoxicity; NIH 3T3 viability, CellTiter-Glo ATP luminescence, 48-72 h; Potency, µM (doses to about 96.7 µM), inactives show at the top dose activity change, negative = cytotoxicity, usual class: inhibitors; hit rate 4.3% among 94,000; also: % is scaled to controls: 0 for no effect and ±100 for the full control effect; nearly all actives have a fitted effect of over 55% in size
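Cytotoxicity was measured by CellTiter-Glo ATP luminescence after 48 or 72 h compound exposure at 37 °C. Mouse NIH 3T3 fibroblasts were seeded at 400 cells/well and dosed by 23 nL pin transfer.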
hNpr1 antagonist: blocks ANP-stimulated signaling of human Npr1 receptor. Potency, µM (titrated, usually from 46.3 µM), inactives show at the highest dose activity change, negative = inhibition, hits mostly inhibitors. hit rate 1.6% among 76,000. AID 1347048. HEK293 hNpr1 GloSensor cGMP, ANP-stimulated luminescence. P16066; calls by dose curve; also: % is scaled to controls: 0 for no effect and ±100 for the full control effect; nearly all actives have a fitted effect of over 60% in size
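Compound pre-incubated 30 min at room temperature on GloSensor-loaded HEK293 cells stably carrying hNpr1 and the pGS-40F cGMP biosensor. Stimulation uses hNppA at 0.1 nM final; luminescence is taken at baseline and 20 min post-agonist.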
HEK cytotox: HEK 293 cell cytotoxicity | HEK 293 viability, ATP luminescence (CellTiter-Glo), 48-72 h | Potency, µM (doses to about 115 µM), for inactives: at the top dose activity change, negative = cytotoxicity, most hits filed as inhibitors | hit rate 6.6% among 94,000 | AID 1345083; also: % is scaled to controls: 0 for no effect and ±100 for the full control effect; nearly all actives have a fitted effect of over 60% in size
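qHTS cytotoxicity; HEK 293, 250 cells/well; compound pinned; 48 or 72 hr, 37 degree Celsius, 5% CO2, 95% humidity; CellTiter-Glo, 10 min RT; luminescence (ATP).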
FLuc inh-1: inhibitors of firefly (Photinus pyralis) luciferase; purified P. pyralis luciferase, luminescence, biochemical; Potency, µM (doses to about 115 µM), most hits filed as inhibitors; hit rate 2.5% among 76,000; P08659; also: % is scaled to controls: 0 for no effect and ±100 for the full control effect; nearly all actives have a fitted effect of over 65% in size
Target sequence (P08659 whole entry, looked up): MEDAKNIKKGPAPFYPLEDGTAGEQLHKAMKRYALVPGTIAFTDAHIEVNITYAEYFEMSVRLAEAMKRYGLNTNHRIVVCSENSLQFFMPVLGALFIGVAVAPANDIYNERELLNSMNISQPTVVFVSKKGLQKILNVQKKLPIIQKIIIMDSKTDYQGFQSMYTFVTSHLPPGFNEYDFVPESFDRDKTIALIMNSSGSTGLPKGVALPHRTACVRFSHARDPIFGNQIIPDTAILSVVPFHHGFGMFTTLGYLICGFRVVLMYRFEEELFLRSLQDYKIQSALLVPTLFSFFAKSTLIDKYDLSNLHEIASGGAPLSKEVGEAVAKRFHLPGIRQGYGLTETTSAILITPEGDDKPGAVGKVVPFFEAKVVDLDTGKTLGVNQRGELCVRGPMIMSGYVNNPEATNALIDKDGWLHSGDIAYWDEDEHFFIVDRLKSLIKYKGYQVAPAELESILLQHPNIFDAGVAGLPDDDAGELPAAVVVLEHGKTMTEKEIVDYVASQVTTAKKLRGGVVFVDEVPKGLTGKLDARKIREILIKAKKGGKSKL
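Luminescence read by CCD imaging after purified firefly luciferase (10nM final) was added to substrate buffer holding 10uM D-luciferin and 10uM ATP, pH 7.5, pre-dosed with compound.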
FLuc SDR -ATP: stabilizes firefly luciferase without ATP | shares compounds with FLuc inh-1 | Purified FLuc-C-HiBiT, Nano-Glo HiBiT luminescence, no ATP | Potency, µM (highest dose often 32.7 µM), inactives show top-dose activation (signal gain), hits mostly activators | hit rate 7.8% among 1,300; also: nearly all actives have a fitted effect of over 55% in size
FLuc SDR ATP: stabilizes firefly luciferase with ATP present; shares compounds with FLuc inh-1; AID 1963319; hit rate 8.7% among 1,300; purified FLuc-C-HiBiT + ATP, HiBiT complementation luminescence; Potency, µM (doses to about 32.7 µM), without a hit: at the top dose activation (gain of signal), actives largely listed as activators;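 also: signal reports ligand binding via conformational change of the enzyme rather than luciferase catalysis; % of control where 0% means no effect; nearly all actives have a fitted effect of over 55% in size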
FLuc inh-2: blocks firefly luciferase enzymatic activity; purified FLuc-C-HiBiT enzyme, luciferin luminescence; hit rate 42% among 1,300; shares compounds with FLuc inh-1; Potency, µM (series often up to 32.7 µM), for inactives: at the top dose activity change, negative = inhibition, hits mostly inhibitors; also: % is scaled to controls: 0 for no effect and ±100 for the full control effect; nearly all actives have a fitted effect of over 70% in size
* marks the source's active call; other numbers are inactive results; i = inactive; ? = inconclusive; . = not tested or not shown; [ ] = another dose, or the depositor's remark. Unless noted, calls follow the shape of the dose curve; as a rule, active = well fitted curve in the direction sought with a large enough effect; inconclusive = small, poorly fitted or top-dose-only effect, or another doubt; inactive = no such curve, though single readings can be large; an effect the other way counts as inactive or inconclusive. Potency is read from the fitted curve at half-maximal effect.

SMILES	NIH3T3 tox	hNpr1 antagonist	HEK cytotox	FLuc inh-1	FLuc SDR -ATP	FLuc SDR ATP	FLuc inh-2
Cc1ccc(-n2nc(C)c([C@H]3C=C[C@@H](O)C3)c2C)cc1Cl	?	18µM*	?	1.1µM*	25%[49.3 µM]	?	13µM*
CCc1ccc(C(=O)Nc2ccc(-c3nnc4n3CCCC4)cc2)cc1	-4%	-2%	3%	?	.	.	.
COCc1cc(C[C@@H]2C[C@H](NS(C)(=O)=O)C2(C)C)no1	5%[138 µM]	4%[70.6 µM]	3%[172 µM]	i	.	.	.
COc1ccc(Nc2ccnc(N3CCC(NC(C)=O)CC3)n2)cc1	-20%	.	-9%	.	.	.	.
COc1ccc(CN2CCNc3cc(Nc4ccccc4)ncc3C2)cn1	56µM*	-16%[70.6 µM]	112µM*	5µM*	22%[49.3 µM]	16%[49.3 µM]	?
O=C([C@H]1CNC[C@H](C(=O)N2CCN(c3cccnc3)CC2)C1)N1CCOCC1	-7%	1%	i	i	.	.	.
O=C(c1ccc(Cl)nc1)N1CCC(C(=O)N2CCCC2c2nc3ccncc3[nH]2)CC1 (stereo not drawn)	-13%	.	-10%	.	.	.	.
Cc1ccc(-c2cc3c(=O)n(CCNC(=O)c4ccc(N(C)C)cc4)ccn3n2)c(C)c1	-16%	-18%	?	2.5µM*	20%	14%	?
COc1ccc(-c2cnc(Nc3ccccc3)c3c2CCO3)cn1	?	?	?	3.5µM*	19%[49.3 µM]	12%[49.3 µM]	?
C[S+](=O)([O-])N1CCN(c2nc3ncccc3o2)CC1	-20%[138 µM]	3%[70.6 µM]	-15%[172 µM]	i	.	.	.
COc1ccccc1-c1cnc(Nc2ccccc2)c2c1CCO2	?	-23%[70.6 µM]	?	i	.	.	.
NC(=O)c1ccc2[nH]c(CN3CCC(Oc4ncccn4)CC3)cc(=O)c2c1	-12%	1%	-2%	i	.	.	.
CC(=O)NC[C@H]1O[C@H](Cc2cc(-c3ccc(F)cc3)on2)CC[C@@H]1O	-7%[138 µM]	?	-17%[172 µM]	?	.	.	.
O=C(NC1CCN(c2cc(-c3cccs3)[nH]n2)CC1)c1ccc(Cl)cc1	?	-17%	?	i	.	.	.
COc1ccc(-c2ccc(NC(=O)c3ccc(F)cc3)cc2)nn1	4%[138 µM]	.	2%[172 µM]	.	.	.	.
Cc1nn(-c2ccc(C(C)C)cc2)c(C)c1[C@@H]1C=C[C@@H](NCc2cccc(C#N)c2)C1	?	-19%[70.6 µM]	25µM*	?	.	.	.
COc1ccc2[nH]c3c(c2c1)CCNC31CCN(Cc2ccc(C)o2)CC1	?	-8%	?	i	.	.	.
O=C(OCCF)N1CCC(Oc2cnc3c(ccn3-c3cncnc3)c2)CC1	?	-6%[70.6 µM]	?	i	.	.	.
Cc1ccc(-c2nc(C)c(CCNC(=O)c3cccs3)s2)cc1	.	.	.	.	12%	9%	?
O=C(c1ccc(CSc2nc3ccncc3n2Cc2ccccc2F)cc1)N1CCCCC1	.	.	.	.	16%	11%	?
O=C(O)c1ccc(-c2noc(-c3ccccc3C(F)(F)F)n2)cc1	.	.	.	.	14%	?	?
CCCNC(=O)CCc1ccc2c(c1)CN(C(=O)NCC)CCO2	-12%	2%	1%	i	.	.	.
CCOc1ncccc1C(=O)OCC(=O)Nc1ccc(-c2nc3ccc(C)cc3s2)cc1	.	.	.	.	22%[65.7 µM]	19%[65.7 µM]	?
COc1ccc(-c2nc(C3CC(=O)N(c4ccc(C)cc4)C3)no2)c(OC)c1 (stereo not drawn)	?	-23%	?	i	.	.	.
O=C(c1nnc(CNc2ccccc2)n1-c1ccccc1)N1CCC[C@@H]1C(c1ccccc1)c1ccccc1	?	-30%	?	i	.	.	.
SMILES	NIH3T3 tox	hNpr1 antagonist	HEK cytotox	FLuc inh-1	FLuc SDR -ATP	FLuc SDR ATP	FLuc inh-2
O=C(NCc1ccncc1)C1CCN(C(=O)c2ncn3c2COC(c2ccc(F)cc2)C3)CC1 (stereo not drawn)	i	1%	7%	7.9µM*	13%	?	?
O=C(NCCC1CCCCC1)c1c[nH]c2ncccc12	?	?	71µM*	5.6µM*	?	18%[49.3 µM]	18µM*
CCc1cccc2c(C(CC(=O)NCc3ccco3)c3ccc(OC)c(OC)c3)c[nH]c12 (stereo not drawn)	?	-16%	?	i	.	.	.
O=C(C1CCCN1[S+](=O)([O-])c1cccs1)N1CCCC1c1nc2ccncc2[nH]1 (stereo not drawn)	-9%	.	-10%	.	.	.	.
O=C(Nc1ccc(C(F)(F)F)cc1)N1CCCC(Cn2cnc3cccnc32)C1 (stereo not drawn)	-28%	-6%	?	i	.	.	.
Cc1nnc2n1CCC(N)CC2 (stereo not drawn)	-9%	0%	-11%	i	.	.	.
CC(CCn1cccn1)NC(=O)c1csc2nc(-c3ccc(C(F)(F)F)cc3)cn12 (stereo not drawn)	?	-27%	?	13µM*	17%	12%	9.9µM*
Cc1nn(-c2ccc(C(C)(C)C)cc2)c(C)c1[C@@H]1C=C[C@@H](NC(=O)CC(C)(C)CC(=O)O)C1	?	1%	i	?	.	.	.
COc1ccc(C(=O)Nc2ccccc2-c2nc3ccccc3s2)c(OC)c1	.	.	.	.	12%	7%	-6%
NC1CC(c2cc(N3CCN(CCOc4ccccc4)CC3)ncn2)C1 (stereo not drawn)	?	-24%	22µM*	i	.	.	.
CCCN1CCC(N2CCCC(Cc3ccccc3)(C(=O)OCC)C2)CC1 (stereo not drawn)	?	3%	?	i	.	.	.
COc1cccc(CN2CCNc3cnc(OCc4cccnc4)cc3C2)c1	?	-24%[70.6 µM]	?	i	.	.	.
Cc1ccc(-n2ncc3c(N4CCCC(C)C4)ncnc32)c(C)c1 (stereo not drawn)	.	.	.	.	29%	20%	11µM*
COc1ccc2ccc(OCc3nc(C(=O)NCc4cnc(C)cn4)co3)cc2c1	?	-22%	?	i	.	.	.
CCOc1ccc(C2Cn3nnc(-c4nc(CC)no4)c3CO2)cc1 (stereo not drawn)	-28%	3%	?	i	.	.	.
O=C(Nc1ccc2c(N3CCCC3)ncnc2c1)c1cccc(Br)c1	?	-19%	?	i	.	.	.
COc1ccc(CN2Cc3[nH]cnc3C[C@H]2c2nc(-c3ccc(F)c(Cl)c3)no2)cc1	?	-13%	?	i	.	.	.
COc1ccc(CCNC(=O)c2cc(-c3ccsc3)nc3c2cnn3C)cc1	-22%	.	?	.	.	.	.
COc1ccc(CN2Cc3[nH]nc(-c4cccc(OC)c4)c3CC2=O)cc1	?	-12%[70.6 µM]	-25%[172 µM]	i	.	.	.
O=C(Nc1cccnc1)c1nc2c(o1)CCN(Cc1cccc(O)c1)CC2	-16%[138 µM]	?	?	4µM*	21%[49.3 µM]	16%[49.3 µM]	?
CCOc1ccc(-c2cc(CCCC(=O)NCCc3ccc(OC)c(OC)c3)no2)cc1	.	.	.	.	19%	?	?

Screening results deposited in PubChem by National Center for Advancing Translational Sciences (NCATS).
